Assay [1] is described as follows: Drug repurposing screens with cells derived from glioblastoma tumor samples (AID 1345199). Also: nearly all actives have a fitted effect of over 40% in size. Also: potency is read from the fitted curve at half-maximal effect. As to activity, negative = cell killing: % is scaled to controls: 0 for no effect and ±100 for the full control effect. The conditions noted are these: GBM patient neurospheres viability, ATP luminescence, 48 h. Summed up:
(§1)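 Primary testing used CD133+ neurospheres from four GBM patients, seven concentrations, 48 h exposure and ATP-based viability; confirmation added three slower-growing patient lines.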

Another assay concerns astro (control astrocytes). Described as above. The conditions noted are these: viability, ATP luminescence, 48 h; series mostly up to 45.9 µM. The procedure, abridged:
as §1

The target in assay [2] is Nuclear receptor subfamily 1 group I member 2 (Rattus norvegicus) (UniProt Q9R1A7). The assay is described as follows: qHTS assay for small molecule activators of the rat pregnane X receptor (rPXR) signaling pathway (AID 651751; call rule not given here; also: 0% is about no effect). The note with it: rPXR reporter cells, luciferase (One-Glo), 24 h. Background: qHTS replaces the single test concentration by a dilution series.

Assay [3] is described as follows: qHTS assay for small molecule activators of the human pregnane X receptor (PXR) signaling pathway (AID 720659; call rule not given here; also: 0% is about no effect). The note with it: DPX-2 HepG2 CYP3A4-luciferase, 24 h; series mostly up to 92.3 µM.
Assay [4] is described as follows: qHTS assay to identify inhibitors of the type 1 interferon - major histocompatibility complex class I in skeletal muscle: Counter screen cell viability and HiBit confirmation (AID 1347412). Also: nearly all actives have a fitted effect of over 60% in size. Also: potency is read from the fitted curve at half-maximal effect. The conditions noted are these: iHSKM muscle cells + IFN-b, HiBiT or CellTiter-Glo, 24 h; Potency: HiBiT; Viability, at 45.9 µM (top of the series). Summed up: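 Myoblasts (C25cl48, HLA-B HiBiT) seeded in medium without dexamethasone, IFN-b 4 ng/ml added except unstimulated columns; 1 hr later compounds pinned (12-pt 1:3, top 46 uM final). Incubated 24 hrs, lysed 10 min, luminescence measured.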

The mark [5] stands for this setting: at 46.1 µM (top of the series), tumour line C.
The mark [6] stands for this setting: at 45.9 µM (top of the series), tumour line B.
Where [7] appears, read: at 45.9 µM (top of the series), tumour line D.

Values joined by “and” are separate entries in the source; they are usually repeats but may differ in a detail not shown here. Equal entries are not always repeated. A number with no mark means an inactive call. Results filed as inconclusive are left out. Active and inactive are the calls of the source. Unless noted, calls follow the shape of the dose curve; as a rule, active = well fitted curve in the direction sought with a large enough effect; inconclusive = small, poorly fitted or top-dose-only effect, or another doubt; inactive = no such curve, though single readings can be large; an effect the other way counts as inactive or inconclusive.

Chain of Nuclear receptor subfamily 1 group I member 2 (Rattus norvegicus) (Q9R1A7 whole entry, looked up): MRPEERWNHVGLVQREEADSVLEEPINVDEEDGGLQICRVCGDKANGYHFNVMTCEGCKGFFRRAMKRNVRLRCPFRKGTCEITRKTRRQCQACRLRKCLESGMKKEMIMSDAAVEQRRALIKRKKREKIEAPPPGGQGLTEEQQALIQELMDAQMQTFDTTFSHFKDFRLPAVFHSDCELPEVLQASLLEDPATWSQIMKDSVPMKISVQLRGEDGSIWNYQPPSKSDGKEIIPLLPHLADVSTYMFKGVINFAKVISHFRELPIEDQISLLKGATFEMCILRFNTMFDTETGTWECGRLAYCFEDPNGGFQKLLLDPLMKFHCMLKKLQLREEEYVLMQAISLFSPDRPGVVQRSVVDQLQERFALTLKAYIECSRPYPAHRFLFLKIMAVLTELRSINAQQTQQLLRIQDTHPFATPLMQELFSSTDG

On to `O=[N+]([O-])c1cc(I)c(O)c(I)c1`, for which, in assay [1] (setting [5]), the activity, negative = cell killing is -4.29%. The Potency in assay [1] (tumour line A) is 25.1 µM (active); in assay [1] (tumour line D), 22.4 µM (active); in the assay with astro, 35.5 µM (active).

For `CN(C)CCCCCCN(C)C` (tested in a mixture with another compound), the activity, negative = cell killing was -12.5% in assay [1] (setting [6]), -12.1% in assay [1] (setting [7]) and -16.2% in assay [1] (setting [5]). The Potency entry in the assay with astro is “inactive”.

Regarding `CCC(=O)O[C@]1(c2ccccc2)CCN(C)C[C@H]1C`, the activity, negative = cell killing is -13.3% in assay [1] (setting [6]), -17.1% in assay [1] (setting [7]) and -18.2% in assay [1] (setting [5]). The Potency result in the assay with astro was “inactive”.

Regarding `O=C(O)c1cc[c]([Hg][Cl])cc1`, the max response in assay [2] was -6.42%. Also, the result in assay [3] was inactive.

`O=[N+]([O-])C(Br)(CO)CO`: the activity, negative = cell killing in assay [1] (setting [5]) was -7.96%. Also, the Potency was 35.5 µM (active) in assay [1] (tumour line A) and 22.4 µM (active) with astro (control astrocytes). Moreover, the compound was called inactive in assay [3].

Turning to `O=C1CN=C(c2ccccc2)c2cc(Cl)ccc2N1CC1CC1`, the Potency entry with astro is “inactive”.

As to `CC(C)(C)c1cc(O)ccc1O`, the activity, negative = cell killing in assay [1] (setting [7]) was -24.6%; in assay [1] (setting [5]), 3.11%. In assay [2], the max response is 3.84% and -2.04% and 0.779%.

For the compound `Cc1cc(C)cc(C(=O)OC2C[C@H]3CC[C@@H](C2)N3C)c1` (some centres undefined), in the assay on astro, the Potency entry is “inactive”.

As for `CC1(C(=O)O)C2CCC(O2)C1(C)C(=O)O` (centres undefined), the Potency entry in assay [4] was “inactive”.

Consider `ClC1=C(Cl)[C@]2(Cl)[C@@H]3[C@H]4C[C@H]([C@@H]5O[C@H]45)[C@@H]3[C@@]1(Cl)C2(Cl)Cl`, for which the activity, negative = cell killing in assay [1] (setting [6]) is -22%. In addition, the Potency in assay [1] (tumour line A) was 11.2 µM (active). Moreover, in the assay on astro, the Potency result is “inactive”.

Take `C[C@H]1CC[C@@H]2[C@@H](C)[C@H]3[C@H](C[C@H]4[C@@H]5CC=C6CC(O[C@@H]7O[C@H](CO)[C@H](O)[C@H](O[C@@H]8O[C@H](CO)[C@@H](O)[C@H](O)[C@H]8O)[C@H]7O[C@H]7O[C@@H](C)[C@H](O)[C@@H](O)[C@H]7O)CC[C@]6(C)[C@H]5CC[C@]34C)N2C1` (some centres undefined): the activity, negative = cell killing in assay [1] (setting [5]) is -1.25%. Also, the Potency (in assay [1] (tumour line B); with astro) was 22.4 µM (active) throughout. In addition, in assay [3], the compound was called inactive.

Take `C/C(=C\c1csc(C)n1)[C@@H]1C[C@@H]2O[C@]2(C)CCC[C@H](C)[C@H](O)[C@@H](C)C(=O)C(C)(C)[C@@H](O)CC(=O)O1`: the activity, negative = cell killing in assay [1] (setting [6]) is -25.2%; in assay [1] (setting [7]) it was -19.9%. Also, the Potency result in assay [4] was “inactive”.

On to `O=C1C=C2C=C[C@@H]3C[C@@]2(O1)[C@H]1CCCCN31`, for which the Potency in the assay on astro was 17.8 µM (active).

For `C[C@]12CC[C@H](O)C[C@H]1CC[C@@H]1[C@@H]2CC[C@]2(C)[C@@H](c3ccc(=O)oc3)C[C@H]3O[C@]132`, the Potency in the assay with astro is 1.58 µM (active).

As for `c1ccc2c(c1)[I+]c1ccccc1-2`, the Potency in assay [4] was 7.01 µM (active).

Consider `CC(C)(C)c1cc(C=C(C#N)C#N)cc(C(C)(C)C)c1O`, for which, in assay [4], the Potency result is “inactive”.

On to `O=C1C=CC(=O)C=C1`, for which the max response in assay [2] is 0.171%. Moreover, the compound was classed as inactive in assay [3].

For the compound `CN1C2CCC1CC(OC(c1ccccc1)c1ccc(Cl)cc1)C2` (centres undefined), the Potency in the assay on astro is 17.8 µM (active).

On to `CO[C@H]1[C@@H](O)C[C@H](O[C@H]2[C@@H](O)C[C@H](O[C@H]3[C@@H](O)C[C@H](O[C@H]4CC[C@@]5(C)[C@H](CC[C@@H]6[C@@H]5C[C@@H](O)[C@]5(C)[C@@H](C7=CC(=O)OC7)CC[C@]65O)C4)O[C@@H]3C)O[C@@H]2C)O[C@@H]1C`, for which the Potency in the assay with astro is 0.282 µM (active).

As for `O=C(C[C@@H]1NCCC[C@H]1O)Cn1cnc2cc(Br)c(Cl)cc2c1=O`, the Potency result in the assay with astro was “inactive”.

`O=c1c2ccccc2[se]n1-c1ccccc1`: the Potency with astro is 22.4 µM (active).

Turning to `C[C@@H](Cc1ccccc1)NCCC(c1ccccc1)c1ccccc1`, the Potency result in the assay on astro was “inactive”.

As to `CCN(CC)CCO[C@H]1CC[C@@]2(C)C(=CC[C@@H]3[C@@H]2CC[C@]2(C)C(=O)CC[C@@H]32)C1`, the Potency entry in the assay with astro is “inactive”.

Take `CC(=O)O[C@H]1C[C@H](O[C@H]2[C@@H](O)C[C@H](O[C@H]3[C@@H](O)C[C@H](O[C@H]4CC[C@@]5(C)[C@H](CC[C@@H]6[C@@H]5C[C@@H](O)[C@]5(C)[C@@H](C7=CC(=O)OC7)CC[C@]65O)C4)O[C@@H]3C)O[C@@H]2C)O[C@H](C)[C@H]1O[C@@H]1O[C@H](CO)[C@@H](O)[C@H](O)[C@H]1O`: the Potency with astro was 0.282 µM (active).

As for `CNC(=O)Oc1ccccc1C(=O)Nc1ccccc1`, the Potency in the assay with astro is 22.4 µM (active).

With `C[C@H]1CC[C@]2(NC1)O[C@H]1C[C@H]3[C@@H]4CC[C@H]5C[C@@H](O[C@@H]6O[C@H](CO)[C@H](O[C@@H]7O[C@H](CO)[C@@H](O)[C@H](O[C@@H]8OC[C@@H](O)[C@H](O)[C@H]8O)[C@H]7O[C@@H]7O[C@H](CO)[C@@H](O)[C@H](O)[C@H]7O)[C@H](O)[C@H]6O)CC[C@]5(C)[C@H]4CC[C@]3(C)[C@H]1[C@@H]2C`, in the assay on astro, the Potency was 3.16 µM (active).

These data come from PubChem BioAssay (NCATS).
